From the supplement of paper PMC6897291

Tested on: U-2932
Assay: growth inhibition by drug alone (1 - RLU/untreated control) (fraction); higher = stronger inhibition
Settings: 177Lu-lilotomab satetraxetan 0 ug/ml
Experimental: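 U-2932 ABC-DLBCL cells were pretreated or not for 18 h with 1 ug/ml 177Lu-lilotomab satetraxetan (600 MBq/mg), washed and seeded (3000 cells/well) on 384-well plates pre-printed with the Selleck Cambridge Cancer Compound library. Viability was read by RealTime-Glo luminescence on days 3-6 after seeding. Effect = 1 - RLU/mean RLU of the 48 untreated no-drug control wells per plate; Bliss score = (M-E)/(1-Fa), with E the expected Bliss-additive effect.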

| Structure (SMILES) | growth inhibition by drug alone (10 nM, time (day): 3) | growth inhibition by drug alone (10 nM, time (day): 4) | growth inhibition by drug alone (10 nM, time (day): 5) | growth inhibition by drug alone (10 nM, time (day): 6) | growth inhibition by drug alone (1000 nM, time (day): 3) | growth inhibition by drug alone (1000 nM, time (day): 4) | growth inhibition by drug alone (1000 nM, time (day): 5) | growth inhibition by drug alone (1000 nM, time (day): 6) |
| --- | --- | --- | --- | --- | --- | --- | --- | --- |
| CC(C)n1c(/C=C/C(O)CC(O)CC(=O)O)c(-c2ccc(F)cc2)c2ccccc21 (stereo not given) [Fluvastatin sodium (Lescol)] | 0.0449 | -0.0165 | -0.0177 | 0.0304 | -0.0194 | -0.0389 | -0.0543 | 0.0255 |
| OCCn1cc(-c2ccc3c(c2)CC/C3=N\O)c(-c2ccncc2)n1 | -0.0296 | -0.0312 | -0.153 | -0.152 | -0.112 | -0.139 | -0.146 | -0.12 |
| O=c1cc(-c2cccc3c2Sc2ccccc2S3)oc(N2CCOCC2)c1 | -0.0795 | -0.0657 | -0.0216 | 0.0484 | -0.0815 | -0.0342 | -0.0721 | -0.125 |
| CC(C)n1nc(-c2ccc3oc(N)nc3c2)c2c(N)ncnc21 | 0.366 | 0.275 | 0.188 | 0.215 | 0.912 | 0.912 | 0.917 | 0.929 |
| CN1C(=O)C(Cc2c[nH]c3ccccc23)NC1=S (stereo not given) [Necrostatin-1] | 0.00216 | -0.00946 | -0.022 | -0.0551 | -0.0606 | -0.0746 | -0.132 | -0.0624 |
